# ALDH1A1 inh – qHTS Assay for Inhibitors of Aldehyde Dehydrogenase 1 (ALDH1A1); Aldehyde dehydrogenase 1A1 (Homo sapiens), P00352; Purified ALDH1A1, NADH fluorescence, propionaldehyde substrate; Potency, µM (titrated, usually from 75.3 µM), inactives show at the highest dose activity, negative = inhibition, hits mostly inhibitors; 7.3% of 220,000 active; AID 1030, 2008; active means well fitted inhibition curve with a large enough effect, not every such curve was filed as active; inconclusive means small, poorly fitted or top-dose-only effect, or another doubt; inactive means no such curve, though single readings can be large or run the other way;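 further: potency means the concentration at half of the fitted maximal effect; plate controls were no enzyme wells and a reference inhibitor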
# NPSR antagonist – qHTS Assay for Antagonists of the Neuropeptide S Receptor: cAMP Signal Transduction; 1% of 220,000 active; AID 1461, 2008; Potency, µM (highest dose often 38.3 µM), for inactives: top-dose activity change, negative = inhibition, hits mostly inhibitors; CHO-NPSR cells, cAMP TR-FRET, antagonist mode; Q6W5P4; further: potency means the concentration at half of the fitted maximal effect; nearly all actives have a fitted effect of over 50% in size
# Target sequence (Q6W5P4 whole entry, looked up): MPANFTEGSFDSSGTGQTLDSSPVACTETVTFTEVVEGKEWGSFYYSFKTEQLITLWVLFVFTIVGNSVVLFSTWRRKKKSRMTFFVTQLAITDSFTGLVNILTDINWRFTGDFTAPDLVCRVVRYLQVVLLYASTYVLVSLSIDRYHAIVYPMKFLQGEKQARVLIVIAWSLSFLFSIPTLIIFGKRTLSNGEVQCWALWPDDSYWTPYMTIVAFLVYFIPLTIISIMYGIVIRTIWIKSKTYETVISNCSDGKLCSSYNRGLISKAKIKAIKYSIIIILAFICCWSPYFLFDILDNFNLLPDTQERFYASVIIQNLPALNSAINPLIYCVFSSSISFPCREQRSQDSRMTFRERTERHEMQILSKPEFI
# IMPase Li cell – qHTS Assay for Identifying the Cell-Membrane Permeable IMPase Inhibitors: Potentiation with Lithium | CHO-M1 cells, IP1 TR-FRET (IP-One), carbachol + lithium | Potency, µM (highest dose often 59.4 µM), for the others: at the highest dose activity, negative = IMPase inhibition, most hits filed as inhibitors | AID 1457, 2008 | 0.35% of 210,000 active;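 further: IP1 builds up when IMPase is blocked and the TR-FRET signal falls; potency means the concentration at half of the fitted maximal effect; plate controls were basal vehicle for no effect and high inhibitor control for full effect; nearly all actives have a fitted effect of over 50% in size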
#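 CHO cells stably expressing M1 receptor (2000/well) were cultured 16–30 h, then exposed to compounds with a small lithium addition for 30 min at 37C. IP1 was measured by TR-FRET competition; AC50 from Hill fits.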
# IMPase inh – qHTS Assay for Identifying the Cell-Membrane Permeable IMPase Inhibitors. Inositol monophosphatase 1 (Rattus norvegicus), P97697. CHO-M1 cells, IP1 accumulation, HTRF TR-FRET ratio. inhibition (IP1 accumulation), % at 46.1 µM. 120,000 tested, under 10 active. AID 901, 2007; active means well fitted curve in the direction sought with a large enough effect in the signal ratio, not every such curve was filed as active; inconclusive means small, poorly fitted or top-dose-only effect, or a change in a side signal; inactive means no such curve, though single readings can be large or run the other way; the % refers to the signal ratio;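 further: cells stimulated with carbachol in lithium chloride buffer; plate controls were DMSO basal wells for no effect and reference inhibitor wells for full effect; higher means more IMPase inhibition seen as more IP1 and lower FRET ratio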
#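 In this qHTS, compounds (final up to 46 uM) act on CHO-M1 cells that are then activated through the M1 receptor with carbachol, in pH 7.4 buffer containing 50 mM LiCl, for 30 min. IP1 accumulation is quantified by the IP-One immunoassay.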
# HPGD block – qHTS Assay for Inhibitors of HPGD (15-Hydroxyprostaglandin Dehydrogenase) | 15-hydroxyprostaglandin dehydrogenase [NAD(+)] (Homo sapiens), P15428 | purified HPGD, NADH fluorescence kinetic, PGE2 substrate | Potency, µM, inactives show at the highest dose activity change, negative = inhibition, usual class: inhibitors | 4.3% of 150,000 active; active means well fitted inhibition curve with a large enough effect, not every such curve was filed as active; inconclusive means small, poorly fitted or top-dose-only effect, or another doubt; inactive means no such curve, though single readings can be large or run the other way; further: potency means the concentration at half of the fitted maximal effect
#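 NADH formation kinetics: reaction with 30 uM PGE2 and 1 mM NAD+ (final), 20 nM enzyme, Tris-HCl pH 8 with Tween 20, after 15 min compound preincubation at room temperature. Fluorescence change, last versus first of five reads.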
# ALOX12 inhib – qHTS Assay for Inhibitors of 12-hLO (12-human lipoxygenase); 0.12% of 150,000 active; purified 12-hLO, xylenol orange hydroperoxide absorbance; Potency, µM (doses to about 57.1 µM), for inactives: at the highest dose activity change, negative = inhibition, actives largely listed as inhibitors; further: potency means the concentration at half of the fitted maximal effect; nearly all actives have a fitted effect of over 55% in size
#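 Hydroperoxide formation by human 12-lipoxygenase from 40 uM arachidonic acid was followed colorimetrically via ferric-xylenol orange complex, using the 573/405 nm absorbance ratio. Enzyme concentration was 150 nM, with 30 min reaction at room temperature.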
# * hit, by the source's call; ? = inconclusive; nt = no result shown; ! = not active in a repeat; [ ] = remark or other dose. The list is not random: actives were taken first. Their share in the collection is about 8.9%. Unless noted, the call rests on the fitted dose curve; in most records, active means well fitted curve in the direction sought with a large enough effect; inconclusive means small, poorly fitted or top-dose-only effect, or another doubt; inactive means no such curve, though single readings can be large; an effect the other way counts as inactive or inconclusive. Unless noted, on the % scale 0 is the no-effect control and ±100 the full control effect.
SMILES,ALDH1A1 inh,NPSR antagonist,IMPase Li cell,IMPase inh,HPGD block,ALOX12 inhib
Cc1cccc(/C=C\c2ccccc2)n1,?,nt,13.2%,5.9,?,-3.3%
Fc1ccc(-n2nnnc2-c2ccccc2Cl)cc1,?,1.4%,4.9%,nt,nt,nt
NC(=O)c1c(NC(=O)CCCn2cnc([N+](=O)[O-])n2)sc2c1CCCC2,1.58µM*,5.7%,4.9%,nt,nt,nt
O=C(CNCc1ccco1)Nc1ccc(N2CCCCCC2)cc1,35.5µM*,-40.2%,13.7%,nt,nt,nt
N/C(=N\OC(=O)c1cccc2ccccc12)c1ccncc1,nt,-0.6%,nt,nt,nt,nt
CCOc1ccc(N(CC(=O)OC)S(=O)(=O)c2ccc(OC)c(OC)c2)cc1,3.8%,-4.5%[46.1 µM],17.3%[38.3 µM],0.8,-2.2%,3.0%
O=[N+]([O-])c1ccccc1-c1ccc(/C=N/n2cnnc2)o1,-9.8%,-10.8%[46.1 µM],-3.5%[38.3 µM],-2.9,15.8µM*,-0.8%
Cc1cccc(NNC(N)=S)c1C,12.6µM*,-3.0%,-5.4%,nt,nt,nt
Cc1cc(Cl)cc(Cl)c1CNc1c([N+](=O)[O-])c(=O)oc2ccccc12,10µM*,-17.1%,12.5%,nt,?,2.2%
CC1CCCCC1NC(=O)c1ccc2c(c1)[nH]c(=O)n2C1CCCC1 (configuration not stated),14.1µM*,-16.7%[46.1 µM],-18.9%[38.3 µM],15.1,-10.5%,-0.6%
Fc1ccc(C2C3=C(Nc4ncnn42)c2ccccc2OC3c2ccncc2)cc1 (configuration not stated),?,-7.4%[46.1 µM],5.1%[38.3 µM],5.9,?,3.0%
Cc1ccc(C(=O)c2ccc(C)cc2)cc1,?,-1.5%,3.5%,nt,nt,nt
COC(=O)c1c(N2C(=O)CC(Sc3ccccc3C(=O)O)C2=O)sc(C)c1C (configuration not stated),-1.3%,-41.0%,-4.6%,nt,nt,nt
O=S(=O)(c1ccc(F)cc1)N1CCN(c2ncnc3c2cnn3-c2ccccc2)CC1,?,5.6%[46.1 µM],-12.6%[38.3 µM],?,-29.5%,-0.9%
CCNc1ncc2nc(-c3cccs3)c(=O)n(-c3ccc(OC)cc3)c2n1,?,nt,-2.9%,nt,-12.5%,2.8%
Cc1ccc(-c2nc3ccccc3c(=O)n2Cc2ccccc2)cc1,15.8µM*,-11.8%,9.1%,nt,-3.3%,-2.0%
COc1ccc(N2C(=O)CC(Sc3nc4ccccc4s3)C2=O)cc1 (configuration not stated),7.94µM*,-6.0%,-1.2%,nt,nt,nt
Cc1nc(N)sc1-c1csc(Nc2ccc(Cl)cn2)n1,-5.9%,-21.0%[46.1 µM],2.7%,-0.5,-18.8%,-11.0%
O=C1NCCCCC1NC1CC(=O)N(c2ccccc2)C1=O (configuration not stated),-11.9%,2.8%[46.1 µM],2.5%[38.3 µM],9.3,-3.8%,-1.8%
Cc1ccc(S(=O)(=O)Nc2cc(C)c(O)c(S(=O)(=O)c3ccc(C)cc3)c2)cc1,0.631µM*,-11.5%[46.1 µM],10.9%[38.3 µM],-3.2,-10.6%,-3.9%
CCc1ccc(OCC(=O)N/N=C(\C)c2ccc(-n3ccnc3)cc2)cc1,5.3%,-26.2%[46.1 µM],nt,-3.7,nt,2.2%
FC(F)(F)c1ccccc1NC(=S)NN=C1CCCCCC1,28.2µM*,-19.6%,18.0%,nt,nt,nt
O=C(CCCn1c(=O)[nH]c2ccsc2c1=O)N1CCCCC1,-6.8%,-6.8%[46.1 µM],-5.0%[38.3 µM],-4.4,14.1µM*,-3.8%
Cc1ccc(NC(=O)CN(C)C(=O)Cn2ncc(Cl)c(Cl)c2=O)cc1,28.2µM*,-34.7%,-1.1%,-2.9,-7.4%,0.6%
CCOc1ccc(C(C)=O)cc1N1C(=O)C2C3C=CC(C3)C2C1=O (configuration not stated),10.2%,4.8%[46.1 µM],13.4%[38.3 µM],8.4,0.0%,0.8%
Cc1ccc(-n2nnnc2C(Cl)c2nnnn2-c2ccc(C)cc2)cc1,-2.9%,-20.6%,7.2%,3.5,5.01µM*,-1.8%

# Screening data as filed in PubChem.
